According to PubChem BioAssay (NCI):
Compounds without any hit were thinned out: in the full panel of roughly 79,000, 15% have a hit. Unmarked numbers belong to inactive results. Active and inactive are the calls of the source. Rule as the data show it: active = growth inhibition above about 70%; inactive = the rest.

What was measured:
[1] = NCI Yeast Anticancer Drug Screen. Data for the rad50 strain (AID 155);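 also: 0% = growth of vehicle-only cultures of the same strain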; conditions: S. cerevisiae rad50 strain growth inhibition; at 50.0 µM; hits give high values
How it was run: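 A DNA repair-deficient yeast mutant serves as the test organism; compound-induced growth inhibition is calculated against vehicle-treated cells.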

[2] = NCI Yeast Anticancer Drug Screen. Data for the mec2-1 strain (AID 157); conditions: S. cerevisiae mec2-1 strain, at 50.0 µM, hits give high values
How it was run: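 Compounds were applied to mec2-1 yeast cells. Their growth was then compared with that of vehicle-treated cultures to give growth inhibition.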

[3] = NCI Yeast Anticancer Drug Screen. Data for the sgs1 mgt1 strain (AID 161);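 also: 0% = growth of cultures given vehicle only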; conditions: S. cerevisiae sgs1 mgt1 strain, at 50.0 µM, hits give high values
How it was run: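 This yeast growth screen uses a strain with defined DNA-repair lesions; compound-treated growth is compared with vehicle-treated growth.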

[4] = NCI Yeast Anticancer Drug Screen. Data for the cln2 rad14 strain (AID 165);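 also: 0% = growth equal to vehicle treated cultures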; conditions: S. cerevisiae cln2 rad14 strain, at 50.0 µM, hits give high values
How it was run: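 Strain: cln2 rad14 yeast, altered in cell cycle control and DNA damage repair. Read-out: growth inhibition vs vehicle.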

[5] = NCI Yeast Anticancer Drug Screen. Data for the bub3 strain (AID 167); conditions: S. cerevisiae bub3 mutant strain, at 50.0 µM, hits give high values
How it was run: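 Inhibition values come from growth of compound-treated mutant yeast normalised to vehicle-treated controls.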

[6] = NCI Yeast Anticancer Drug Screen. Data for the mlh1 rad18 strain (AID 175); conditions: S. cerevisiae mlh1 rad18 strain growth inhibition; at 50.0 µM; hits give high values
How it was run: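 A repair-deficient yeast strain is exposed to test compound, and growth is scored relative to vehicle-treated controls.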

Row | SMILES | growth inhibition [1] | growth inhibition [2] | growth inhibition [3] | growth inhibition [4] [%] | growth inhibition [5] | growth inhibition [6]
1 | Cc1ccsc1/C=N/Nc1nncc2ccccc12 | 20.3% | 5.35% | 20.6% | 9.05 | 30.4% | 9.7%
2 | CC[O-].CC[O-].O=C1C=C([O-])C(=O)c2ccccc21.O=C1C=C([O-])C(=O)c2ccccc21.[Ti+4] | 17.3% | 14.3% | 15.4% | 26.2 | 30.4% | 4.9%
3 | N#CC(CCc1nc(N)nc(N)n1)(CCc1nc(N)nc(N)n1)c1ccccc1 | -6.7% | -19.1% | 1.9% | -45.7 | -1.2% | -14.9%
4 | Clc1ccc2cc3ccccc3cc2c1 | -16.7% | 2.5% | -3.95% | -16.4 | 5.8% | -21%
5 | N=C1C=Cc2ccccc2/C1=N/N=c1/ccccn1O | 72.2% (active) | 91.6% (active) | 73.5% (active) | 51.7 | 98.3% (active) | 78.2% (active)
6 | COc1ccccc1NC(=O)Cc1nc(=O)[nH]c(=O)[nH]1 | -13.3% | -37.7% | 3.5% | -0.35 | -4.95% | -9.55%
7 | Cc1nc(Nc2ccc([N+](=O)[O-])cc2)sc1C(=O)/C=C/c1ccc(N(C)C)cc1 | 5.1% | -6.85% | 5.6% | 16.2 | 18.6% | -1.1%
8 | C/C=C\C(=O)OCC(C)COC(=O)/C=C/C (configuration not stated) | 21.7% | 15.9% | 4.9% | 9.4 | 2.65% | 6.65%
9 | CCOc1c/c(=N\N=C(/C)c2ccc(Cl)cc2)n(C)c(=O)n1C | -13.8% | -8.5% | -10.5% | -35.2 | -6.85% | -12.7%
10 | CC(C)N(C(=O)C12C3C4C1C1C2C3C41C(=O)C(C)(C)C)C(C)C (configuration not stated) | 43% | 28.9% | 52% | 61 | 41% | 50.8%
11 | O=C1CSc2ccncc2N1 | 13.8% | 2.9% | 13.5% | 11.4 | 15.2% | 24.1%
12 | Nc1nc(N)c2nonc2n1 | -3.7% | -20.8% | -10.8% | -26.2 | -2.85% | 2%
13 | CCOC(=O)CCC(C(=O)c1cccnc1)c1ccccn1 (configuration not stated) | -4% | -3.6% | 6.7% | -52.9 | -4.6% | -7.05%
14 | O=C(/N=C1\N=Nc2nc(C(C(=O)c3cccc([N+](=O)[O-])c3Cl)c3nc4n(c3O)/C(=N/C(=O)Nc3ccc(Cl)cc3)N=N4)c(O)n21)Nc1ccc(Cl)cc1 (configuration not stated) | 9.35% | -8.2% | 5.25% | -6.65 | 0.7% | 7.1%
15 | Cn1cnc(N)c1C(N)=S | 4.65% | 7.5% | -8.6% | -8.55 | 7.9% | 1.1%
16 | O=C(NO)c1ccccc1O | 27.2% | 21% | -14.8% | 4.2 | 8% | 17.8%
17 | C/C=C/C(=O)N(CC)c1ccccc1 | 37.2% | -2.25% | 10.8% | -8.35 | 2.9% | 33.8%
18 | CCc1cccc(C(C)C)c1NC(=O)C(=O)C(CC(=O)Nc1ccc(Cl)c(Cl)c1)C(=O)OC (configuration not stated) | -1.85% | 3.6% | -2.65% | 15.8 | 14.8% | 7.7%
19 | O=C(O)Cc1ccccc1[N+](=O)[O-] | 8.55% | -12.1% | -10.9% | -16.9 | -21.8% | -3.95%
20 | CCC(C)NC(=O)c1ccccc1 (configuration not stated) | 16.8% | 17.7% | 7.8% | -34.5 | 1.75% | 15.3%
21 | S=C(Cl)Sc1ccc(-c2ccc(SC(=S)Cl)cc2)cc1 | 2.7% | -2.5% | -10.4% | -5.6 | 6.1% | -7.9%

Row | SMILES | growth inhibition [1] | growth inhibition [2] | growth inhibition [3] | growth inhibition [4] [%] | growth inhibition [5] | growth inhibition [6]
22 | COc1ccc(-n2c(N)c(C#N)c(C#N)c2-c2ccccc2)cc1 | 7.85% | 8.6% | -16.6% | -4.95 | -6.25% | -49.1%
23 | CN(C)CC1CN(C)CC(CN(C)C)C1(O)C(C(=O)N(C)C)c1ccccc1 (configuration not stated) | 75.2% (active) | 50% | 65.2% | 36.4 | 49.7% | 62.2%
24 | Cc1n[nH]c(=S)[nH]c1=S | -14.3% | -5.1% | 9.4% | -42.1 | -23.2% | 14.4%
25 | NC(=S)N1CCCC1 | -2.2% | -22.1% | 3.05% | 7 | 17.6% | 19.3%
26 | CC(C)(S)CNCCSC(=O)c1ccccc1 | 2.8% | -0.2% | 23.1% | -16.1 | 63.5% | 30.1%
27 | O=C1CCCc2c1cc1c3c(cccc23)CC1 | -9.9% | -23.2% | 0.7% | -15.6 | 9.8% | -1.85%
28 | CCOc1ccc(/C(Cl)=C(\C=O)c2ccc(OC)c(OC)c2)cc1OCC | -0.1% | -4.8% | 3.25% | -2.2 | -3.6% | 2.55%
29 | CCCCCC(=O)OCCOCCCC | 2.05% | 4% | -4.6% | -35.4 | 6.85% | 5.85%
30 | CCOC(=O)c1ccc(N(CC(O)CN)S(=O)(=O)c2ccc(C)cc2)cc1 (configuration not stated) | 5.7% | -9.5% | -11.2% | 4.15 | 3.5% | -1.5%
31 | COC1c2ccccc2C(C)(C)c2nc3ccccc3cc21 (configuration not stated) | -1.05% | -10% | -4.6% | -38 | 1.6% | -3.1%
32 | CC(C)(C)c1cc(C(=O)O)c2c(c1)C(=O)OC2(c1ccccc1)c1ccccc1C(=O)O (configuration not stated) | 29.1% | 7.6% | 5.6% | 9.95 | 8.75% | 31.2%
33 | COc1ccc(CC(N)C(=O)NC2C(CO)OC(n3cnc4c(N)ncnc43)C2O)cc1 (configuration not stated) | 5.65% | -28.6% | -1.6% | -74.3 | -0.25% | -12.8%
34 | CSC1(C)C(=O)Nc2cccc([N+](=O)[O-])c21 (configuration not stated) | -9.85% | -20.1% | 1% | -7.5 | 11.8% | 2.45%
35 | CC(=O)NNC(=S)N/C=C(\C#N)c1nc2ccccc2s1 | 22.2% | 12.2% | -17.2% | 18.4 | -10.7% | 12.1%
36 | O=C1OC(=O)C2=C1CCCC2 | 8.05% | -18.9% | 18.8% | -1.15 | -18% | 6.7%
37 | COc1c(O)cc2oc(-c3ccc(O)cc3)cc(=O)c2c1O | 11% | -5.7% | 29.8% | 10.8 | 16.2% | -0.05%
38 | C#Cc1cccc(N=Cc2cc(Cl)cc(C)c2O)c1 | 16.1% | 10.8% | 36.5% | 10.1 | 37.7% | 33.7%
39 | O=C1CCCC(CCc2ccccc2)O1 (configuration not stated) | 5.45% | -4.05% | 1.3% | -8 | -37.1% | -7.9%
40 | CC(C)C(=O)OC1c2cc(OCCN(C)C)ccc2CC1C (configuration not stated) | -11% | -6.75% | -8.3% | -27.9 | -5.95% | -33.9%
41 | CN1NC2=NCCN=C3NN(C)C(=NCCN=C1S2)S3 | -6.5% | -10.1% | -43.3% | 9.15 | -44.1% | -36.2%
42 | CCOC(=O)C(CCCCS(=O)(=O)O)C(=O)OCC | -12.3% | -9.35% | -18.9% | -35 | -5.25% | 11.2%
